PME-1 primary = blocks human protein phosphatase methylesterase 1 | inhibition, % at 5.9 µM | Q9Y570 | hit rate 0.53% among 320,000 | recombinant PME-1, FP-Rh probe fluorescence polarization;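 active means inhibition above the campaign mean of all compounds plus 3 SD, cut at about 26% in these data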;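 further: competitive labeling of PME-1 active site by serine hydrolase directed probe; 0% = PME-1 with DMSO and 100% = wells lacking PME-1 enzyme; inhibitors block probe labeling so polarization falls and inhibition rises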
PAFAH1B2 inh = blocks human PAF acetylhydrolase 1b catalytic subunit 2; P68402; recombinant PAFAH1B2, FP-rhodamine activity probe, fluorescence polarization; inhibition, % at 3.39 µM; hit rate 1.2% among 340,000;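 active means inhibition above the mean of all tested compounds plus 3 SD, cut at about 24% in these data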;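 further: 0% = enzyme with DMSO and 100% = wells lacking PAFAH1B2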
Target sequence (P68402 whole entry, looked up): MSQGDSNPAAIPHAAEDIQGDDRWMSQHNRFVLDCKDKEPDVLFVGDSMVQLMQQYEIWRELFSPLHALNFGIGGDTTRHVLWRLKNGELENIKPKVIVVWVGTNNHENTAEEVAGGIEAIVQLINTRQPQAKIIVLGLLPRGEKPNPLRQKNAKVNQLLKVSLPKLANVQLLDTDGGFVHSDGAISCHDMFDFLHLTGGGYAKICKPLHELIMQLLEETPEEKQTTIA
pPAFAH inh = inhibitors of human plasma PAF acetylhydrolase (pPAFAH); Q13093; recombinant pPAFAH, FP-rhodamine probe fluorescence polarization; inhibition, % at 3.39 µM; hit rate 1.5% among 330,000; AID 463082;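 active means inhibition above the mean inhibition across the screen plus 3 SD, cut at about 25% in these data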;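 further: inhibitors block binding of the rhodamine activity-based probe so polarization drops; 0% = enzyme with DMSO and 100% = wells lacking pPAFAH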
PAFAH1B3 inh = blocks human PAF acetylhydrolase 1B catalytic subunit 3 | hit rate 0.28% among 340,000 | Q15102 | recombinant PAFAH1B3, FP-rhodamine probe, fluorescence polarization | inhibition, % at 3.39 µM;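 active means inhibition above the screen-wide average of all tested compounds plus 3 SD, cut at about 25% in these data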;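 further: 0% = enzyme with DMSO only and 100% = wells lacking PAFAH1B3 protein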
Target sequence (Q15102 whole entry, looked up): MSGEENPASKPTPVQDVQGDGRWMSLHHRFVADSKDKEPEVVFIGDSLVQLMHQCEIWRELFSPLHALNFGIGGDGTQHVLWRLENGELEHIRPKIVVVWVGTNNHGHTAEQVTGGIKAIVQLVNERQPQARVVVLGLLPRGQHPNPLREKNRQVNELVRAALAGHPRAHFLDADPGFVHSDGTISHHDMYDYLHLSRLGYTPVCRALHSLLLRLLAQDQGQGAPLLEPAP
Fam108B inh = counter-screen for RBBP9 inhibitors: inhibitors of mouse Fam108B; recombinant Fam108B, FP-Rh probe fluorescence polarization; inhibition, % at 9.51 µM; hit rate 0.33% among 300,000; AID 1947;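 active means inhibition above the screen mean inhibition plus 3 SD, computed separately per campaign, cut at about 18% in these data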;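 further: inhibitors lower polarization as less probe binds the enzyme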
PAFAH2 FP inh = PAFAH2 (human) inhibition; Q99487; recombinant PAFAH2, FP-rhodamine activity probe, fluorescence polarization; inhibition, % at 3.39 µM; hit rate 0.99% among 340,000; AID 492956;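 active means inhibition above the mean over all tested compounds plus 3 SD, cut at about 30% in these data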;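 further: inhibitors block probe labeling of enzyme so polarization drops; 0% = enzyme with DMSO and 100% = wells lacking PAFAH2 protein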
* hit, by the source's call; . = not tested or not shown. A selection: hits, their analogues and other compounds. The true share with any hit is near 2.9%.

SMILES | PME-1 primary | PAFAH1B2 inh | pPAFAH inh | PAFAH1B3 inh | Fam108B inh | PAFAH2 FP inh
O=C(CN1CC=C(c2ccccc2)CC1)Nc1cc(Cl)ccc1Cl | 9.2 | 5.7 | 0.6 | 0.3 | -5.4 | 3.0
O=c1[nH]c(O)c(C=Nc2ccccc2[N+](=O)[O-])c(=O)[nH]1 | -0.3 | . | 4.5 | . | 2.5 | .
CC1(C)C(C(=O)N2CCN(C(=O)c3ccccc3)CC2)C1(C)C | -5.9 | 7.8 | 0.3 | 5.9 | 3.7 | -2.4
O=C(CF)NC(Nc1cccc2cccnc12)C(Cl)(Cl)Cl (configuration not stated) | 36.3* | 2.2 | 3.2 | 9.1 | 2.7 | -0.4
O=c1[nH]c(=S)[nH]c(O)c1N=Nc1ccc(S(=O)(=O)N2CCc3ccccc32)cc1 | 36.1* | 18.1 | 23.8 | 7.3 | 10.0 | 17.4
Nc1c(C(=O)NCc2ccco2)c2nc3ccccc3nc2n1CCN1CCOCC1 | 27.9* | 4.0 | 13.2 | 4.7 | 1.7 | 7.2
FC(F)(F)c1cccc(-n2nnnc2C2(N3CCOCC3)CCCCC2)c1 | 2.1 | 31.4* | -0.9 | 6.9 | -3.5 | -3.5
NCCc1cc(O)c(O)cc1O | . | 54.6* | . | 88.2* | . | 71.5*
Cc1ccc(C)c(NP(=O)(Oc2ccccc2)Oc2ccccc2)c1 | 0.5 | -5.3 | -5.3 | 5.9 | -4.7 | -0.4
O=P(NS(=O)(=O)c1ccc(Cl)cc1)(Oc1ccccc1)Oc1ccccc1 | -4.2 | 83.9* | 1.3 | 7.2 | -5.2 | -3.7
CCN(CC)c1ccc(N=Cc2c(O)n(Cc3ccccc3)c(=O)[nH]c2=O)cc1 | 2.0 | 0.7 | -1.6 | 5.4 | 2.0 | 0.4
CC[C@H]1CN2CCC1C[C@H]2[C@H](O)c1ccnc2ccc(OC)cc12 (some centres not stated) | -1.4 | 2.0 | -0.2 | -0.5 | -3.2 | -2.0
CC(=O)c1c(O)n(-c2cccc(Cl)c2)c(=O)[nH]c1=O (tested in a mixture with another compound) | -1.5 | 7.2 | 4.7 | 0.3 | 1.5 | 3.5
COc1ccccc1-n1c(-c2ccccc2Cl)nc2ccccc2c1=O | 1.7 | 5.9 | 8.0 | 6.8 | -0.2 | -5.6
O=c1[nH]c(=O)n(-c2cccc(F)c2)c(O)c1/C=C1\C=Nc2ccccc21 | -0.5 | 25.4* | 2.9 | 19.9 | 3.2 | -3.8
Cc1ccc2nc(N3CCC(C(=O)N4CCC5(CC4)OCCO5)CC3)sc2c1 | -3.7 | 2.6 | 10.8 | 8.8 | -3.9 | 2.1
COC(=O)C1=C(c2ccc(OC(F)(F)F)cc2)C[C@@H]2CC[C@H]1N2C(=O)NCCc1ccccc1 | -0.6 | 2.7 | 30.2* | 6.4 | . | -1.5
CC(C)C(=O)c1cn(Cc2ccccc2C#N)c2ccccc12 | 39.4* | 4.9 | 4.7 | 5.1 | -0.7 | -6.3
C=C1C2[C@H](OC(C)=O)[C@@H]3CC(=O)[C@]4(C)OC[C@@]3(C)[C@@]4(O)[C@@H](OC(C)=O)[C@H](OC(C)=O)[C@@]2(COC(=O)c2ccccc2)[C@@H](OC(C)=O)C[C@@H]1O (some centres not stated) | 8.2 | -0.1 | 0.9 | 15.3 | 3.0 | 0.5
CCCC(=O)NC(Oc1ccccc1Cl)C(Cl)(Cl)Cl (configuration not stated) | 0.9 | 6.8 | 1.7 | -1.3 | -0.8 | -2.3
CC(C)c1ccc(N2C(=O)NC(=O)/C(=C\C=C\c3ccco3)C2=O)cc1 | -8.3 | . | 28.7* | . | 2.1 | .
CC(C)n1c(O)c(C2c3cc(Cl)ccc3Oc3[nH]c(=O)n(C(C)C)c(=O)c32)c(=O)[nH]c1=O (configuration not stated) | . | 38.8* | . | 3.3 | . | -1.1
O=C1NC(=O)N(c2cccc(Cl)c2)C(=O)/C1=C\c1ccc(Sc2nc3ccccc3[nH]2)o1 | -73.7 | -36.9 | 14.5 | -47.7 | -45.3 | -26.6
CN(C)c1ccc(/C=C2/C(=N\O)C3CCN2CC3)cc1 | -1.4 | -4.1 | -0.2 | 5.5 | -3.4 | 0.9
O=C(CN1CC=C(c2ccccc2)CC1)Nc1c(Cl)cccc1Cl | 36.0* | 3.2 | 10.3 | 5.2 | 7.8 | -1.4
SMILES | PME-1 primary | PAFAH1B2 inh | pPAFAH inh | PAFAH1B3 inh | Fam108B inh | PAFAH2 FP inh
COC(=O)C1=C(c2ccc(OC(F)(F)F)cc2)C[C@@H]2CC[C@H]1N2C(=O)NCCNC(C)=O | 4.2 | 0.8 | -1.1 | -7.9 | . | 6.2
Cc1ccc(S(=O)(=O)N2CCCCC2)cc1NC(=O)CN1CC=C(c2ccccc2)CC1 | 74.7* | 0.6 | 9.4 | 0.2 | -0.5 | 0.3
CCn1nc(-c2cccs2)nc2c(=O)n(C)c(=O)nc1-2 | . | 47.3* | . | 73.7* | . | 55.5*
COC(=O)C1=C(c2ccc(C(C)=O)cc2)C[C@@H]2CC[C@H]1N2C(=O)NCc1ccc(C(F)(F)F)cc1 | 8.4 | 35.4* | 0.6 | 15.3 | . | 5.0
Cc1cc(C)cc(N2C(=O)NC(=O)/C(=C\c3cccn3-c3ccc(Cl)cc3)C2=O)c1 | -1.4 | 43.5* | 5.5 | -1.7 | 6.2 | 39.4*
CC(=O)OC1C(=O)OCC23CCC4(C)OC4C2OC2CC(OC(=O)C=CC=CC(=O)OCCC1C)C3(C)C21CO1 (configuration not stated) | . | 0.4 | . | 10.1 | . | 5.2
CCOC(=O)c1c(-n2c(C)cc(/C=C3/C(=O)NC(=O)N(CC)C3=O)c2C)sc2c1CCCC2 | -4.6 | 2.4 | 4.7 | -1.9 | 0.3 | -10.1
CCOC(=O)c1c(-n2c(C)cc(C=C3C(=O)NC(=S)NC3=O)c2C)sc2c1CCCC2 | -1.9 | -4.4 | 25.3* | 0.9 | 9.7 | 7.2
O=P(NS(=O)(=O)c1ccc(Br)cc1)(Oc1ccccc1)Oc1ccccc1 | -3.5 | 78.2* | 3.7 | 0.3 | -2.0 | 6.9
CCOc1cccc(OCC)c2c(C)[n+](CC3CCCO3)c(C)c1-2 (configuration not stated) | 4.8 | 15.2 | 19.4 | 6.3 | 4.6 | 32.4*
COc1ccc(C)cc1NC(=O)N1CCC2(CC1)OCCO2 | 1.4 | 0.1 | -0.9 | -2.4 | 2.7 | -0.1
O=C1NC(=O)N(c2ccccc2)C(=O)/C1=C/c1ccc(Sc2ccccc2)o1 | -16.3 | 59.6* | 3.6 | 6.3 | -4.0 | 39.4*
Cc1ccc(S(=O)(=O)NP(=O)(Oc2ccccc2)Oc2ccccc2)cc1 | -5.8 | 45.6* | -1.5 | 24.1 | 2.9 | 1.7
O=C1NC(=S)NC(=O)C1=Cc1ccc2c(c1)CCN2CCCCl | 2.4 | . | 28.8* | . | 3.3 | .
COc1ccc(OCC(=O)N2CCN(Cc3ccc(SC)cc3)CC2)cc1 | -0.6 | -0.3 | -0.9 | 2.0 | 1.5 | -1.6
O=C(Oc1ccc([N+](=O)[O-])cc1)N1CCC(N2CCCCC2)CC1 | -0.5 | 1.1 | 34.4* | -1.6 | 2.2 | 18.6
O=C1NC(=O)N(Cc2ccccc2)C(=O)/C1=C/C=C/c1ccco1 | -9.2 | 0.2 | 19.0 | 4.0 | 1.7 | 19.5
COc1cccc(OC)c1C1=NCC(=O)Nc2c1oc1ccc(Br)cc21 | 45.2* | 4.9 | 4.2 | 3.9 | -5.8 | 1.8
COC(=O)C1=C(c2cc3ccccc3s2)C[C@@H]2CC[C@H]1N2C(=O)N1CCOCC1 | 4.8 | -9.3 | 6.2 | -0.6 | -0.4 | -4.8
Cc1cccc(-n2c(O)c(C)c(=O)[nH]c2=S)c1 | . | 8.6 | . | 2.0 | . | 2.4
NP(=O)(OCC(F)(F)F)Oc1cccc2ccccc12 (configuration not stated) | 15.4 | 19.5 | 6.5 | -2.7 | -3.2 | -0.5
CCc1ccc2nc(N3CCC(C(=O)N4CCC5(CC4)OCCO5)CC3)sc2c1 | 2.7 | 0.7 | 28.6* | 4.0 | 3.0 | 1.3
COc1ccc(NC(=O)CN2CC=C(c3ccccc3)CC2)cc1S(=O)(=O)N1CCOCC1 | 4.6 | -2.8 | 6.2 | -1.6 | 3.2 | 2.4
CC(=O)Nc1ccc(OC(=O)N2CCCCC2)cc1 | 9.3 | 5.2 | 0.2 | 8.1 | 1.2 | 4.2

Screening results (PubChem)
